Compound activity as filed in PubChem BioAssay.
AMA1 RON2 block = AMA1-RON2 (P. falciparum) interaction inhibition; AlphaScreen AMA1-biotinylated RON2 peptide binding; Potency, µM (doses to about 58.2 µM), most hits filed as inhibitors; actives 0.2% (n = 360,000); AID 720542; further: nearly all actives have a fitted effect of over 45% in size
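AMA1 (3D7) with his tag at 25 nM final met compounds first, then biotinylated RON2 peptide at 25 nM; detection used donor plus acceptor beads, 10 µg/mL apiece, read by AlphaScreen after 30 min at room temperature.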
NS1 inh = influenza NS1 inhibition | AID 2326 | Potency, µM (series often up to 46.1 µM) | actives 0.4% (n = 270,000); calls by dose curve; further: actives are rising curves; nearly all actives have a fitted effect of over 50% in size
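In this qHTS, NS1 from influenza A is expressed in budding yeast, where it slows growth. Cells are switched from glucose to 2% galactose medium (pH 6.0, -URA), treated with compound, and growth recovery is read at OD600.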
TbPYK inhibitor = inhibitors of Trypanosoma brucei pyruvate kinase | TbPYK enzyme, Kinase-Glo Plus ATP luminescence, 45 min | Potency, µM (highest dose often 76.8 µM), most hits filed as inhibitors | actives 0.12% (n = 410,000); further: nearly all actives have a fitted effect of over 50% in size
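TbPYK + substrate in 50 mM TEA pH 7.2, 100 mM KCl, 10 mM MgCl2, 0.05% BSA, 0.01% Tween-20; cpd pinned; ADP 130 uM final; 45 min RT; Kinase-Glo Plus 10 min; luminescence endpoint.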
LmPK inh = LmPK (Leishmania mexicana) enzyme inhibition. Q27686. purified LmPK, Kinase-Glo ATP luminescence, 1 h. Potency, µM (highest dose often 57.5 µM), hits mostly inhibitors. actives 0.37% (n = 290,000). AID 1721
Target sequence (Q27686 whole entry, looked up): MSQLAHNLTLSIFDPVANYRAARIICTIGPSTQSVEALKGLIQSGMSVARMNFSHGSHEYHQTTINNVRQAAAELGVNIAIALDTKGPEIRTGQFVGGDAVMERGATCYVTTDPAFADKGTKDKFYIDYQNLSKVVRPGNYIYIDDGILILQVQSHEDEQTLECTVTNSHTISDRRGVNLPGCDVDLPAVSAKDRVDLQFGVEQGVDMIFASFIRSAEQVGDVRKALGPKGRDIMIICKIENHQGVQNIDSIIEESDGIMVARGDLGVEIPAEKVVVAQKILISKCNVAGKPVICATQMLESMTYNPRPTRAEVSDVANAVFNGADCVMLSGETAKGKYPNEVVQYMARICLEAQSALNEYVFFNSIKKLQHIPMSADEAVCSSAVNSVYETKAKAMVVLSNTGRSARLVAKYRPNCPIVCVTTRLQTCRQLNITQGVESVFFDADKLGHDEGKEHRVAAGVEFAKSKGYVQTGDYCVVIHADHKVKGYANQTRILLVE
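In 50 mM imidazole pH 7.2 with 7 mM MgCl2, LmPK (0.1 nM) turned over PEP (0.5 mM) and ADP (0.1 mM) for 1 h at room temperature. Luciferase read-out of ATP.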
RE007 growth inh = less growth of the S. pombe RE007 Vpr strain; S. pombe RE007 Vpr strain, BacTiter-Glo ATP luminescence, 24 h; Potency, µM (doses to about 92.2 µM), hits mostly inhibitors; actives 0.21% (n = 360,000); AID 651644; active means well fitted falling curve with a large enough effect; inconclusive means small, poorly fitted or top-dose-only effect; inactive means no such curve, though single readings can be large or run the other way; further: nearly all actives have a fitted effect of over 50% in size
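Fission yeast RE007 carrying one integrated HIV-1 vpr copy, seeded at OD 0.01 in PMG+AL medium with 23 nL pinned compound. Grown 24 h at 30 degrees; viability read by BacTiter-Glo luminescence after 5 min.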
Numbers stand for hits; i = inactive; ? = inconclusive; nt = not tested or not shown; [ ] = another dose, or the depositor's remark. This is a sample that favours compounds with a hit; in the whole collection about 0.92% have one here. Unless noted, the call rests on the fitted dose curve; in most records, active means well fitted curve in the direction sought with a large enough effect; inconclusive means small, poorly fitted or top-dose-only effect, or another doubt; inactive means no such curve, though single readings can be large; an effect the other way counts as inactive or inconclusive.

SMILES	AMA1 RON2 block	NS1 inh	TbPYK inhibitor	LmPK inh	RE007 growth inh
O=C1CC(Sc2nnc(-c3ccccc3)o2)C(=O)N1c1ccccc1 (stereo unspecified)	i	i	i	i	15.8µM
S=c1[nH]nc(-c2cccnc2)n1-c1ccccc1	i	i	?	i	i
CC(=C/c1ccccc1)/C=N/N1CCN(Cc2ccc(C)cc2)CC1	i	i	i	i	i
Nc1nc(NC2CC2)c2ncn([C@H]3C=C[C@@H](CO)C3)c2n1	nt	nt	i	nt	nt
Cc1sc2nc(CN3CCN(c4ccc(O)cc4)CC3)[nH]c(=O)c2c1C	i	i	i	14.1µM	i
COc1ccc(-c2noc(-c3ccc(NCCc4ccccc4)c([N+](=O)[O-])c3)n2)cc1OC	nt	nt	i	nt	nt
CNCCc1ccc(O)c(O)c1	7.08µM	i	i	nt	i[18.4 µM]
CCn1c(-c2cccn(Cc3ccc(Cl)cc3Cl)c2=O)n[nH]c1=S	i	i	5.62µM	i	i
Cc1cc(=O)oc2cc(O)c(CN(C)CC(=O)O)cc12	nt	i	nt	nt	nt
O=c1[nH]c(CN2CCN(c3ccccc3)CC2)nc2scc(-c3ccccc3)c12	i	i	i	i	nt
Cc1ccccc1CN1C(=O)c2ccccc2Sc2ccc(C(=O)NCCc3ccccc3)cc21	nt	nt	i	nt	nt
C=CCc1cccc([C@@H]2[C@@H](C)CC[C@H]3C(=O)N4[C@@H](c5cc(OC)c(OC)c(OC)c5)c5[nH]c6ccccc6c5C[C@H]4C(=O)N23)c1	nt	22.4µM	nt	i	nt
O=C(N=Nc1c(O)[nH]c2ccccc12)c1cccs1	i	nt	i	16µM	i
CC1(O)CCC2C3CCC4=CC(=O)CCC4(C)C3(F)C(O)CC21C (stereo unspecified)	nt	nt	i	nt	nt
Cc1ccc2nc(N(CCCN(C)C)C(=O)c3ccc4ncsc4c3)sc2c1	i	i	25.1µM	i	i
CCOC(=O)c1[nH]c2cc(OC)c(OC)cc2c1N	i	i	i	i	i
CN[C@@H](c1ccncc1)[C@@H](NC)c1ccncc1	nt	i	nt	nt	nt
Cc1nn(-c2ccccc2)c(N)c1-c1ccccc1	i	nt	i	i	i
C=CCN1CCc2cccc3c2[C@H]1Cc1ccc(O)c(O)c1-3	i	i	?	1.58µM	?
Nc1c(C(=O)N2CCOCC2)sc2nc(N3CCOCC3)c3c(c12)CCCC3	i	i	15.8µM	i	i
Cc1ccc(/C=N/N2CCN(Cc3ccccc3)CC2)cc1	13µM	nt	i	i	i
Cc1cc(C(=O)Nc2ccc(N3CCCC3)c(Cl)c2)ccc1[N+](=O)[O-]	22.4µM	i	i	i	i
COC(=O)CNc1c(-c2ccccn2)nc2ccc(Br)cn12	i	i	i	15.8µM	i
CN(C)c1ccc(CNC(=O)C2Cc3c(-c4ccccc4Oc4ccccc4)ccnc3O2)cc1 (stereo unspecified)	10µM	nt	i	nt	i
O=C(Nc1nc(-c2ccccc2)cs1)C1COc2ccccc2O1 (stereo unspecified)	i	i	i	i	?
SMILES	AMA1 RON2 block	NS1 inh	TbPYK inhibitor	LmPK inh	RE007 growth inh
O=C(NN=C1CCCC1)c1n[nH]c2c1CCCC2	i	i	i	28.2µM	i
COC(=O)c1c(C)[nH]c(C)c1-c1ccccc1	i	i	i	i	i
O=c1oc2c3c4c(cc2s1)CCCN4CCC3	14.1µM	i	?	i	?
NS(=O)(=O)c1ccc(CCNC(=O)c2ccc[nH]c2=S)cc1	i	i	i	i	8.91µM
CC(C)(C)c1nnc(NS(=O)(=O)c2ccccc2)s1	nt	nt	i	nt	nt
Cc1ccc(/C=C2\C(=O)NC(=S)N(c3ccccc3F)C2=O)s1	i	i	31.6µM	i	i
Cc1cc(-c2csc(N)n2)c(C)n1C	28.2µM	i	?	i	i
COc1ccccc1OCCn1c(COc2cc(C)ccc2C)nc2ccccc21	nt	nt	i	nt	nt
CC(=O)NC1C(=O)N(CCN2CCOCC2)c2ccc(C)cc21 (stereo unspecified)	31.6µM	i	?	i	nt
CN(C)c1cccc2c1C(=O)c1ccccc1C2=O	11µM	i	i	i	?
Clc1ncccc1-c1nnn(-c2ccccc2)n1	i	i	i	15.8µM	i
CCN(c1ccc(NC(=O)COC(=O)/C=C/c2cccs2)cc1)C(C)C	18µM	nt	i	i	?
O=C1C(=Cc2cccs2)C(=O)c2ccccc21	i	i	i	14µM	nt
O=C(CSc1nnc(-c2ccccn2)n1Cc1ccco1)c1ccccc1	i	i	i	i	i
CCC(C)(C)c1ccc(OCCCC[n+]2cccc(C)c2C)c(C(C)(C)CC)c1	i	i	i	i	28.2µM
OCCN(Cc1cccnc1)Cc1ccccn1	14.1µM	nt	i	nt	i
CCc1ccc(NC(=O)c2ccc(F)c(S(=O)(=O)NCCc3ccc(OC)c(OC)c3)c2)cc1	nt	nt	i	nt	nt
Cn1c(/C=C/c2ccccc2)nc2ccccc21	i	i	?	5.01µM	?
CNC[C@@H]1CC[C@@H](N)[C@@H](O[C@H]2[C@H](O)[C@@H](O[C@H]3OC[C@](C)(O)[C@H](NC)[C@H]3O)[C@H](N)C[C@@H]2N)O1	nt	nt	i	nt	nt
Cc1oc2c(c1C(=O)c1ccccc1)C(=O)C(=O)c1ccccc1-2	?	i	i	i	?
O=C1C=CC(=O)N1CCNc1ncc(C(F)(F)F)cc1Cl	i	i	?	i	2.5µM
O=C(Nc1nc(-c2ccc(Cl)cc2)cs1)C1CCCO1 (stereo unspecified)	i	nt	i	i	22µM
COc1ccc(-c2ccc(/C=N/NC(=O)Cc3nnc(N)s3)o2)cc1Cl	i	i	i	i	i
O=c1/c(=C\c2cc([N+](=O)[O-])cc([N+](=O)[O-])c2O)sc2nc3ccccc3n12	i	nt	28µM	i	i
Cc1ccc(CSc2ncc(Cl)c(C(=O)NCCc3ccc(S(N)(=O)=O)cc3)n2)cc1	nt	nt	i	nt	nt
SMILES	AMA1 RON2 block	NS1 inh	TbPYK inhibitor	LmPK inh	RE007 growth inh
CNC(=O)c1nnsc1S(=O)c1ccc(Cl)cc1 (stereo unspecified)	i	nt	i	i	35.5µM
COc1ccc(C(=O)/C=C/c2ccc3c(c2)OCCO3)cc1	i	i	i	i	i
CCOC(=O)c1[nH]c2ccc(C)cc2c1N	i	i	i	12.6µM	i
Cc1ccsc1/C=N/NC(=O)c1ccc2c(c1)OCCO2	i	i	i	22.4µM	i
Cc1cc(N)c2cc(OCCOc3ccc4nc(C)cc(N)c4c3)ccc2n1	nt	i	nt	nt	nt
CCOC(=O)N1CCN(Cc2nc3cc(NC(=O)c4ccccc4Cl)ccc3n2C(C)C)CC1	nt	nt	i	nt	nt
CN1C(CSCC(F)(F)F)Nc2cc(Cl)c(S(N)(=O)=O)cc2S1(=O)=O (stereo unspecified)	nt	nt	i	nt	nt
CC1CN(CCOc2cccc(Oc3ccccc3)c2)CC(C)O1 (stereo unspecified)	25µM	i	i	i	i
CCc1cnc2c(c1SC(C(C)=O)C(=O)N(C)C)c(=O)n(C)c(=O)n2C (stereo unspecified)	nt	nt	14µM	nt	nt
O=[N+]([O-])c1ccc(C=NN2CCCCCC2)cc1	25.1µM	nt	i	nt	i
NCCCCCc1nnc(SCc2ccc(F)cc2)o1	nt	nt	i	nt	nt
N/C(CC/C(N)=N/O)=N\O	nt	i	nt	nt	nt
CCOc1ccc(N(C)Cc2cc(=O)oc3ccc(OCC)cc23)cc1	25.1µM	i	i	i	i
